Data reported in publication PMC5540273 (PLoS ONE, 2017).

Key:
Conditions in all cases: concentration: 1 μM,replicates: in singlicate; n = 1
TESK1 = system: TESK1
TGFBR1 = system: TGFBR1
TGFBR2 = system: TGFBR2
TIE1 = system: TIE1
TIE2 = system: T1, TIE2
T1 construct: gene TEK

TLK1 = system: TLK1
TLK2 = system: TLK2
TNIK = system: TNIK
TNK1 = system: TNK1
TNK2 = system: TNK2
TNNI3K = system: TNNI3K
TRKA = system: T2, TRKA
T2 construct: gene NTRK1

TRKB = system: TRKB
TRKC = system: T3, TRKC
T3 construct: gene NTRK3

TRPM6 = system: TRPM6
TSSK1B = system: TSSK1B
TSSK3 = system: TSSK3
TTK = system: TTK
TXK = system: TXK
[1] = system: TYK2(JH1domain-catalytic)
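Also: KINOMEscan kinase panel screen.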

Row | SMILES | %Inh (TESK1) | %Inh (TGFBR1) | %Inh (TGFBR2) | %Inh (TIE1) | %Inh (TIE2) | %Inh (TLK1) | %Inh (TLK2) | %Inh (TNIK) | %Inh (TNK1) | %Inh (TNK2) | %Inh (TNNI3K) | %Inh (TRKA) | %Inh (TRKB) | %Inh (TRKC) | %Inh (TRPM6) | %Inh (TSSK1B) | %Inh (TSSK3) | %Inh (TTK) | %Inh (TXK) | %Inh [1]
1 | Cn1ccc2ncnc(Oc3ccc(NC(=O)Nc4ccnc(C(F)(F)F)c4)c(Cl)c3)c21 | 0% | 0% | 53% | 76% | 11% | 6% | 0% | 0% | 0% | 0% | 58% | 5% | 0% | 27% | 0% | 0% | 0% | 0% | 0% | 0%
2 | Cn1ccc2ncnc(Oc3ccc(NC(=O)Nc4cccc(C(F)(F)F)c4)c(Cl)c3)c21 | 0% | 17% | 0% | 85% | 94.8% | 74% | 0% | 18% | 6% | 0% | 87% | 53% | 84% | 84% | 0% | 0% | 0% | 25% | 0% | 0%
3 | Cn1ccc2ncnc(Oc3ccc(NC(=O)Nc4cc(C(C)(C)C)on4)c(Cl)c3)c21 | 0% | 13% | 0% | 88% | 97.1% | 15% | 0% | 92.5% | 0% | 0% | 90.7% | 96.1% | 96.4% | 99.1% | 0% | 0% | 3% | 2% | 0% | 7%
4 | C[C@@H]1CNc2c(sc3ccc4nc(-c5ccc(O)cc5)ccc4c23)C(=O)N1 | 8% | 1% | 60% | 0% | 25% | 24% | 0% | 42% | 14% | 0% | 1% | 7% | 0% | 0% | 0% | 0% | 4% | 9% | 7% | 74%
5 | Cc1nnc(-c2ccc3occ(-c4ccc(S(C)=O)cc4)c3n2)o1 (centres unmarked) | 0% | 0% | 0% | 0% | 0% | 3% | 0% | 1% | 0% | 0% | 0% | 0% | 0% | 0% | 0% | 0% | 0% | 8% | 0% | 0%
6 | O=C(Nc1cccc(Oc2ccc3nccn3n2)c1)Nc1cccc(C(F)(F)F)c1 | 11% | 4% | 0% | 75% | 5% | 14% | 0% | 51% | 26% | 0% | 66% | 76% | 35% | 55% | 0% | 13% | 0% | 0% | 22% | 9%
7 | Cc1ccc(C(=O)Nc2ccc(Oc3ccc4nc(NC(=O)C5CC5)cn4c3)c(F)c2)c(=O)n1-c1ccccc1 | 30% | 16% | 0% | 95% | 99.4% | 0% | 0% | 18% | 64% | 0% | 24% | 100% | 99.9% | 99% | 0% | 12% | 0% | 17% | 76% | 20%
8 | O=C(NCC1CC1)c1ccc(-c2cc(C(=O)NC3CC3)ccc2F)cc1 [GW810445] | 0% | 27% | 0% | 0% | 0% | 0% | 0% | 0% | 30% | 0% | 0% | 14% | 0% | 0% | 0% | 0% | 0% | 12% | 0% | 19%
9 | COC(=O)c1cccc(NC(=O)NC2CCN(c3ccnc(Nc4cc(OC)c(OC)c(OC)c4)n3)C2)c1 (centres unmarked) [GSK1379767] | 19% | 0% | 0% | 19% | 4% | 14% | 15% | 0% | 0% | 4% | 0% | 97.1% | 81% | 95.6% | 0% | 9% | 13% | 0% | 0% | 40%
10 | CN1CCN(CCNc2nc3cc(Oc4ccc(NC(=O)Nc5cc(C(F)(F)F)ccc5F)cc4)ccc3[nH]2)CC1.Cl.Cl [GW768504] | 0% | 6% | 4% | 89% | 60% | 0% | 2% | 0% | 30% | 0% | 0% | 0% | 0% | 0% | 0% | 8% | 0% | 41% | 0% | 0%
11 | Cc1cccc2c(-c3ccncc3)c(-c3ccc(F)cc3)nn12.Cl [GW461487] | 0% | 8% | 0% | 0% | 0% | 10% | 2% | 7% | 0% | 9% | 8% | 37% | 0% | 0% | 0% | 4% | 15% | 0% | 0% | 7%
12 | O=C1NCCc2[nH]c(-c3ccncc3)cc21 | 6% | 33% | 44% | 0% | 5% | 31% | 8% | 35% | 15% | 0% | 0% | 10% | 19% | 14% | 0% | 0% | 0% | 1% | 2% | 80%
13 | CN1CCN(CCCNc2nccc(-c3c(-c4ccc(F)cc4)nn4cc(C(N)=O)ccc34)n2)CC1 [GW622475] | 23% | 92.3% | 77% | 6% | 0% | 39% | 0% | 76% | 0% | 13% | 3% | 43% | 10% | 6% | 23% | 18% | 24% | 8% | 47% | 0%
14 | C[C@@H]1CNc2c(sc3ccc4nc(-c5ccncc5)ccc4c23)C(=O)N1 | 0% | 0% | 48% | 0% | 0% | 0% | 0% | 0% | 22% | 0% | 0% | 0% | 0% | 0% | 0% | 33% | 2% | 16% | 0% | 46%
15 | Nc1nccc(-c2ccc3c(N)n[nH]c3c2)n1 [GSK1034945] | 2% | – | 0% | 0% | 0% | 14% | 0% | 2% | 0% | 5% | 13% | 0% | 0% | 0% | 26% | 0% | 27% | 0% | 0% | 34%
16 | Cl.Cl.NC[C@H](CC1CCCCC1)NC(=O)c1ccc(-c2ccnc3[nH]ccc23)s1 [GSK1581428] | 0% | 0% | 0% | 100% | 0% | 1% | 4% | 12% | 0% | 0% | 0% | 77% | 26% | 54% | 7% | 84% | 25% | 41% | 0% | 29%
17 | OCCn1cc(-c2cnc3nnn(Cc4ccc5ncccc5c4)c3n2)cn1 | 0% | 0% | 0% | 0% | 0% | 0% | 0% | 0% | 19% | 0% | 0% | 0% | 0% | 0% | 0% | 0% | 0% | 0% | 0% | 0%
18 | CS(=O)(=O)c1cccc(CNc2nc(Nc3ccc4c(c3)[C@@H]3C[C@@H]4CNC3=O)ncc2C(F)(F)F)c1 | 0% | 0% | 0% | 83% | 68% | 18% | 0% | 88% | 97.2% | 56% | 0% | 99.2% | 96.8% | 90.4% | 0% | 0% | 6% | 99.8% | 28% | 94.7%
